Bioassay records: PubChem, National Center for Advancing Translational Sciences (NCATS)
Rows were chosen to be rich in hits. Some 7.4% of all compounds tested hit in one or more screens of this group.
ELG1 genotoxic – inducers of genotoxicity in HEK293T ELG1-luciferase cells. HEK293T ELG1-luciferase reporter, luminescence, 16 h. Potency, µM (titrated, usually from 46 µM), inactives show top-dose activity change, positive = activation, most hits filed as activators. 330,000 tested, 1.3% active. AID 504466; also: % of control where 0% means no effect; nearly all actives have a fitted effect of over 60% in size
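Luminescence read-out: rising ELG1-luciferase signal, reflecting elevated ELG1 protein under genetic stress, flags genotoxic compounds. Cells were treated for 16 hr at 37 °C before ONE-Glo detection.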
FLuc counter – firefly luciferase modulation, counter-screen for miR-21 project. purified FLuc, Km substrates, luminescence inhibition. Potency, µM (series often up to 57.5 µM), inactives show top-dose activity change, negative = inhibition, hits mostly inhibitors. 360,000 tested, 6.9% active. AID 588342;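 also: plate controls were vehicle for no effect and reference inhibitor for full effect; nearly all actives have a fitted effect of over 55% in size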
Target sequence (P08659 whole entry, looked up): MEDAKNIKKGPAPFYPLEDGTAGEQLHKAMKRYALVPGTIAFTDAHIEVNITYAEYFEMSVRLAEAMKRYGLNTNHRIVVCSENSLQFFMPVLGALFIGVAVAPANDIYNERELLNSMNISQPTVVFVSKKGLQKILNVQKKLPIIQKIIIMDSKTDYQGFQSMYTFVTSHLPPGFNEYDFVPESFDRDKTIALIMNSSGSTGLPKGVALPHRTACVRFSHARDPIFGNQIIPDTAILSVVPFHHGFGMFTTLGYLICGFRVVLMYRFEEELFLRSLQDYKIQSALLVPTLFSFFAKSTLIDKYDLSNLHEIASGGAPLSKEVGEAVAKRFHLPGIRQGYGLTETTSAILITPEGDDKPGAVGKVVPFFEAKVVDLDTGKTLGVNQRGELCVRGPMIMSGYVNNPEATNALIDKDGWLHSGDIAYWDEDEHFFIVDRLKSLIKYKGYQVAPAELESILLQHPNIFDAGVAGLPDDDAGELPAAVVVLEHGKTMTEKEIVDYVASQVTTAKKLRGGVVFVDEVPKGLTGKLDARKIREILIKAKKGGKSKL
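Purified P. pyralis luciferase (10nM final) with 10uM D-luciferin and 10uM ATP (Km levels) in 50mM Tris acetate pH 7.5, 10mM Mg acetate, 0.01% Tween-20, 0.05% BSA; qHTS 6-point titration, ~60 µM downward; luminescence read.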
NPC1 promoter act – activates the NPC1 promoter; Huh7 NPC1 promoter luciferase reporter, 24 h; Potency, µM (titrated, usually from 9.22 µM), for inactives: top-dose activation, hits mostly activators; 320,000 tested, 2.4% active; AID 485313; also: % of control where 0% means no effect; nearly all actives have a fitted effect of over 60% in size
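Luminescence from an NPC1 promoter-driven luciferase reporter in stably transfected Huh7 cells was measured after 24 h compound treatment at 37 °C, followed by 10 min ambient incubation with luciferase detection reagent.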
SMN2 splice enh – SMN2 splice variant enhancement; HEK293 SMN2-luciferase splicing reporter, luminescence, 30-36 h; Potency, µM (titrated, usually from 46.1 µM), for inactives: at the top dose activity change, positive = activation, usual class: activators; 210,000 tested, 2.8% active; also: % of control where 0% means no effect; nearly all actives have a fitted effect of over 55% in size
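qHTS luciferase splicing reporter: luminescence rises when SMN2 exon 7 is included in transfected HEK293 cells. Compound exposure lasted 30-36 h at 37C, with 4.5 mM final sodium butyrate as control, followed by a ONE-Glo read.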
Rab9 prom act – activates the Rab9 promoter; Huh7 Rab9 promoter-luciferase reporter, luminescence, 24 h; AID 485297; 320,000 tested, 2.8% active; Potency, µM (highest dose often 9.22 µM), for inactives: at the top dose activation, negative = inhibition, usual class: activators; also: % of control where 0% means no effect; nearly all actives have a fitted effect of over 60% in size
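Huh7 cells stably carrying Rab9 promoter–luciferase reporter, plated 1500 cells/well, compound added after 2 h and incubated 24 h at 37 °C; luciferase luminescence then read after 10 min with detection reagent.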
Luc counter – counter-screen: inhibitors of Kinase-Glo firefly luciferase. Q27757. Kinase-Glo luciferase, ATP luminescence, 8 min. Potency, µM (top dose mostly 38.3 µM), inactives show at the top dose activity change, negative = inhibition, usual class: inhibitors. 200,000 tested, 0.28% active. AID 1379; also: % is scaled to controls: 0 for no effect and ±100 for the full control effect; nearly all actives have a fitted effect of over 60% in size
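Inhibition of Kinase-Glo luciferase light generation was assessed at 10 uM ATP in pH 7.2 imidazole buffer, with luminescence measured after eight minutes at ambient temperature.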
An asterisk follows results filed as active; ? = inconclusive; . = not tested or not shown. Calls follow the shape of the dose curve; as a rule, active = well fitted curve in the direction sought with a large enough effect; inconclusive = small, poorly fitted or top-dose-only effect, or another doubt; inactive = no such curve, though single readings can be large; an effect the other way counts as inactive or inconclusive. Potency is read from the fitted curve at half-maximal effect.

SMILES	ELG1 genotoxic	FLuc counter	NPC1 promoter act	SMN2 splice enh	Rab9 prom act	Luc counter
FC(F)(F)c1ccnc(NCc2ccco2)n1	0.8%	-1.2%	0.9%	.	1.1%	.
CC(Oc1ccccc1)C(=O)Nc1ccc(F)c(S(=O)(=O)N2CCOCC2)c1 (stereo not given)	2.5%	4.0%	-0.8%	.	0.9%	.
Nn1c(SCC(=O)Nc2cccc(Br)c2)nnc1C1CC1	-0.2%	.	.	.	.	.
O=c1[nH]cnc2c1sc1nc(-c3ccccc3)c3c(c12)CCCC3	-0.8%	-3.8%	0.2%	-12.8%	-6.1%	-0.9%
COc1ccc(CN(CC(=O)NCc2ccc(F)cc2)C(=O)CCC(=O)Nc2nccs2)cc1	-3.0%	1.1%	-2.5%	.	-0.7%	.
Cn1c(C(C#N)C(=O)Cc2cccc3ccccc23)nc2ccccc21 (stereo not given)	-8.8%	-0.5%	-5.1%	-8.8%	-6.1%	4.5%
Cc1cc(C)n2nc(/C(C#N)=C/c3ccccn3)c(C#N)c2n1	17.6%	-6.0%	-11.2%	-1.0%	-4.1%	-2.4%
CN(C)/C=N/C(=S)Nc1ccc(Cl)cc1Cl	20.6µM*	19µM*	?	?	?	-6.3%
COc1ccccc1Oc1ccc(NC(=O)c2ccccc2)cc1	4.4%	-1.3%	13.0%	.	?	2.5%
CCCCCCSc1ccc([C@H]2N[C@@](CC(C)C)(C(=O)OC)[C@H]3C(=O)N(C)C(=O)[C@@H]23)cc1OC	-24.2%	-4.3%	-7.0%	.	2.7%	.
CCOC(=O)c1c(NC(=O)CSc2cn(CCNC(=O)c3ccccc3OC)c3ccccc23)sc2c1CCCC2	.	4.6%	.	-3.0%	.	.
Cc1csc(NC(=O)C2=NN(c3ccccc3)C(=O)CC2)n1	0.1%	-2.2%	-2.0%	-4.6%	0.2%	-1.4%
O=C(Nc1nnc(-c2ccccc2F)s1)c1cccnc1	?	9.53µM*	2.24µM*	?	2µM*	1.6%
COc1ccc(C(=O)OCn2nnc3ccccc3c2=O)cc1	4.5%	-16.8%	-2.0%	-46.5%	-1.3%	1.1%
CC(=O)Oc1ccc(Oc2ccc(-c3noc(C)n3)cc2)cc1	23.1µM*	?	11.3%	?	?	0.5%
CCN(CC)c1ccc(/C=N/NC(=O)OC(C)(C)C)cc1	?	10.7µM*	?	.	2.82µM*	.
OCCN1CCN(C(c2ccccc2Cl)c2sc3nc(-c4ccco4)nn3c2O)CC1 (stereo not given)	.	-13.9%	.	.	.	.
Cc1ccnc2c1ccc1ccccc12	2.1%	16.9µM*	-5.9%	.	13.1%	.
N#Cc1ccccc1NC(=S)NC(=O)c1cccs1	15.8%	8.49µM*	-1.0%	.	7.7%	.
CCOc1ccc(/C=C2\SC(=S)N(Nc3ccccc3)C2=O)cc1OC	11.5%	10.7µM*	-1.1%	-2.1%	-6.4%	-3.4%
C=CCNc1nnc(Cc2ccc(C(C)C)cc2)c(=O)[nH]1	-6.2%	1.5%	-19.0%	.	-1.2%	.
O=C(O)c1cccc(NC(=S)N/N=C/c2ccccn2)c1	?	0.379µM*	0.282µM*	0.891µM*	0.316µM*	-4.5%
Cc1cccc(C)c1NC(=O)CNC(=O)Cc1ccccc1[N+](=O)[O-]	-1.6%	4.5%	1.7%	.	0.1%	.
CCc1ccc(-c2csc(NC(=O)C3=COCCO3)n2)cc1	?	8.49µM*	0.891µM*	.	0.794µM*	.
O=C(c1ccccc1SCc1ccccc1)N1CCCCCC1	-4.3%	6.9%	-1.8%	-1.2%	-1.0%	1.1%
SMILES	ELG1 genotoxic	FLuc counter	NPC1 promoter act	SMN2 splice enh	Rab9 prom act	Luc counter
NNC(=O)C(Cc1c[nH]c2ccccc12)NC(=O)c1ccccc1 (stereo not given)	-0.9%	-0.1%	3.7%	.	-1.9%	.
Cc1ccsc1/C=C1\Oc2cc(OCC(=O)c3ccccc3)ccc2C1=O	6.9%	2.69µM*	10.2%	-6.7%	0.8%	-7.7%
O=C(CSc1ncn(-c2ccccc2)n1)c1cccs1	?	7.57µM*	2.82µM*	?	1.41µM*	-9.9%
CCCOc1ccc(/C=C/C(=O)N2CCOCC2)cc1	?	15.1µM*	2.51µM*	.	?	.
COc1ccc2nc(NC(=O)CSc3n[nH]c(N)n3)sc2c1	14.6µM*	9.53µM*	?	.	?	.
COc1cc(CN(C(=O)COc2ccc(C)c(C)c2)c2ccccn2)cc(OC)c1OC	.	-9.1%	.	.	.	.
O=C(Nc1ccc(NC(=O)c2ccco2)c(Cl)c1)c1ccc2c(c1)OCCO2	11.1%	0.477µM*	?	.	3.98µM*	.
COc1ccc(NC(=O)Nc2nc3ccccc3s2)cc1	?	2.39µM*	1.78µM*	.	1.58µM*	.
CCN(CC)c1ccc(S(=O)(=O)N2CCOCC2)cc1NC(=O)CN1CCN(Cc2ccccc2)CC1	-8.1%	-0.5%	-1.9%	.	0.0%	.
O=C(Oc1ccc(Br)cc1)c1cncc(Br)c1	2.0%	4.78µM*	0.2%	-20.0%	-2.2%	4.5%
Cc1cc(C)nc(Nc2nc(-c3ccccc3)cs2)n1	1.64µM*	?	?	.	0.708µM*	.
FCCCOc1ccc(-c2ccnc(-c3ccccc3)n2)cc1	-1.4%	12µM*	10.6%	-8.3%	19.9%	-0.9%
Cc1noc(C)c1CSc1nc2ccccc2c(=O)n1-c1ccc(F)cc1F	18.4%	-0.5%	-22.0%	11.2µM*	-10.5%	1.5%
C=CCSC1=C(C#N)C(c2ccc(OCC)cc2)CC(=O)N1 (stereo not given)	-5.1%	3.3%	0.6%	5.0%	-2.2%	-0.8%
COc1ccc(OC)c(CNC(=O)C2CCCCN2S(=O)(=O)c2ccc(F)cc2)c1 (stereo not given)	.	-3.6%	.	.	.	.
COc1cccc(C2=NNC(=NCc3ccccc3)SC2)c1	2.3%	21.3µM*	19.3%	?	?	-1.4%
CSc1ncccc1C(=O)Nc1nc(C(C)(C)C)cs1	12.2%	16.9µM*	16.5%	.	18.0%	.
O=C(Nc1ccc(Br)cn1)c1ccc(Cl)s1	3.26µM*	4.26µM*	0.891µM*	.	1µM*	.
CN(C)C(=O)c1ccc2c(c1[N+](=O)[O-])C(=O)c1ccccc1C2=O	8.0%	3.6%	?	11.2µM*	?	1.0%
CC(C)Oc1cccc(C(=O)Nc2ccc(Br)cc2F)c1	?	0.953µM*	3.55µM*	5.01µM*	1.26µM*	-1.1%
COc1ccc(CCNC(=O)c2oc3ccc(OC)cc3c2C)cc1	-0.7%	?	2.7%	.	17.8%	.
C/C(=N\N=C(N)N)c1cccc([N+](=O)[O-])c1	1.6%	4.5%	5.5%	2.6%	-4.1%	-3.5%
N/C(=N\OC(=O)CSc1ccccc1)c1ccncc1	?	?	16.9%	.	15.2%	.
